Test results as given in PubChem BioAssay (NCATS).
Records with an inconclusive call do not appear. Calls of active or inactive are those of the source. Unless noted, calls come from the whole dose curve; as a rule, active = well fitted curve in the direction sought with a large enough effect; inconclusive = small, poorly fitted or top-dose-only effect, or another doubt; inactive = no such curve, though single readings can be large; an effect the other way counts as inactive or inconclusive.

Columns and labels:
[1] = AP1 Signaling Pathway (AID 357; active = well fitted curve in either direction with a large enough effect, not every such curve was filed as active;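 note: ME-180 reporter cells stimulated with EGF at its EC50 level; % is set by controls: 0 for no effect and ±100 for the full control effect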)
In short: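 Titration-series screen for positive or negative modulators of EC50 EGF-induced signaling in ME-180 cells carrying an AP-1-driven beta-lactamase reporter. After 5 hours at 37 degrees Celsius, CCF4 460nm/530nm emission ratio gave %Activity; AC50 values derived.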

[2] = NFAT Signaling Pathway (AID 444; active = well fitted curve in either direction with a large enough effect, not every such curve was filed as active;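 note: carbachol stimulus at about its EC50 of 1 µM final; % is set by controls: 0 for no effect and ±100 for the full control effect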); conditions: Jurkat NFAT-bla M1, carbachol, beta-lactamase ratio, 5 h; at 38 µM (top of the series)
In short: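 Jurkat cells carrying an NFAT-driven β-lactamase reporter and co-transfected muscarinic M1 receptor were treated with compound plus carbachol (1 uM final, an EC50 level) for 5 h at 37 °C. CCF4 loading followed for 1 h at RT; 460/530 nm ratio gave %activity.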

[3] = Stat Signaling Pathway (AID 446; active = well fitted curve in either direction with a large enough effect, not every such curve was filed as active;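 note: ME-180 cervical cancer cells given 40 pM IL-6 alongside compound; SIE-controlled beta-lactamase reporter measured as 460/530 nm FRET emission ratio; % is set by controls: 0 for no effect and ±100 for the full control effect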)
In short: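 IL-6/STAT signaling read in ME-180 cells via an SIE beta-lactamase reporter. Stimulus was 40 pM IL-6 (its AC50) for 5 hrs, so both activation and inhibition register.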

[4] = molecular target: Glucocorticoid receptor (Homo sapiens) (UniProt P04150); assay: GR-EFC Redistribution (AID 451; calls by dose curve; note: potency is the fitted concentration of half-maximal effect); conditions: CHO-K1 GR-EFC translocation, beta-gal luminescence, 2 h
In short: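 CHO-K1 cells stably expressing nuclear-localized β-gal enzyme acceptor and GR fused C-terminally to the enzyme donor fragment; ligand-driven nuclear translocation restores β-gal by complementation. Compounds titrated up to 46 uM final, 2 h at 37 °C; luminescence read.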

[5] = molecular target: 3',5'-cyclic-AMP phosphodiesterase 4B (Homo sapiens) (UniProt Q07343); assay: qHTS Assay for Inhibitors of PDE-IV (AID 607; active = well fitted activation curve with a large enough effect in the main read-out, with a control signal flat, not every such curve was filed as active; note: % of control where 0% means no effect)
In short: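 Live HEK293 cells with a modified cyclic nucleotide-gated (CNG) channel report intracellular cAMP via membrane-potential dye fluorescence (ex 535/em 590 nm). Endogenous PDE-IV was targeted. Compounds were tested at up to 22.9 uM final; RO 20-1724 100 uM served as control.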

[6] = molecular target: Guanine nucleotide-binding protein G(i) subunit alpha-1 (Homo sapiens) (UniProt P63096); assay: qHTS Assay for Inhibitors of RGS12 GoLoco Motif Activity (Green Fluorophore) (AID 879);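 note: 0% = labeled peptide with Gαi1 and full inhibition = labeled peptide alone without protein; negative values mean loss of peptide binding seen as reduced polarization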
In short: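 Fluorescence polarization assay: 50 nM Gαi1 with 10 nM FITC-labeled RGS12 GoLoco peptide in 10 mM Tris pH 7.5, 150 mM NaCl, 0.1 mM GDP, 0.05% NP40, 10 min at room temperature with compound.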

[7] = qHTS Assay for Identification of Small Molecule Agonists for Hypoxia Response Element Signaling Pathway (AID 914; active = well fitted activation curve with a large enough effect in the signal ratio, with a control signal flat, not every such curve was filed as active; the % refers to the signal ratio; note: % of control where 0% means no effect); conditions: ME-180 (cervical carcinoma) HRE-bla reporter, beta-lactamase ratio, CoCl2, 17 h; activation: hits give high values
In short: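 Reporter activity (beta-lactamase, CCF4 460nm/530nm ratio) in HRE-bla ME-180 cells is recorded after 17 h compound exposure with EC50 CoCl2 at 37 degrees Celsius. AC50 values come from titration data.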

[8] = qHTS Assay for Identification of Small Molecule Agonists for Thrombopoietin (TPO) Signaling Pathway (AID 917); note: % is set by controls: 0 for no effect and ±100 for the full control effect
In short: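 Luminescence from a Glycoprotein IIb promoter–driven luciferase reporter served as read-out in murine Ba/F3 cells carrying the human TPO receptor. Cells, deprived of IL-3 overnight, received compounds with 26 pM TPO and were incubated 24 hrs at 37 C.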

[9] = molecular target: Pyruvate kinase (Leishmania mexicana) (UniProt Q27686); assay: qHTS Validation Assay for Inhibitors of Leishmania Mexicana Pyruvate Kinase (AID 945); note: potency is the fitted concentration of half-maximal effect
In short: (§1)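 Mutant LmPYK (E451W), 0.2 nM, plus 0.5 mM PEP and 0.1 mM ADP in 50 mM imidazole pH 7.2 containing 0.01% Tween 20 and 0.05% BSA. Incubated 1 h at room temperature; luminescence via PKLight, normalized to DMSO.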

[10] = molecular target: Pyruvate kinase PKM (Homo sapiens) (UniProt P14618); assay: qHTS Assay for Activators of Human Muscle Pyruvate Kinase (AID 954; active = well fitted curve in the direction sought with a large enough effect, not every such curve was filed as active;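 note: 0% = uninhibited enzyme and -100% = no enzyme or full thiadiazolimine inhibition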)
In short: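 Enzyme was run at intermediate activity so both inhibitors and activators could be detected. ATP formed from ADP and PEP by 0.1 nM human PKM2 during a 1 h room-temperature incubation was quantified by coupled luciferase luminescence.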

[11] = molecular target: Alpha-galactosidase (Coffea arabica) (UniProt Q42656); assay: Counterscreen for Glucocerebrosidase Inhibitors: qHTS Assay for Coffee Bean alpha-Galactosidase at pH 4.5 (AID 957);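 note: plate controls were enzyme alone for no effect and no enzyme for full effect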
In short: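 Coffee bean enzyme (2 nM) with 80 uM 4-methylumbelliferyl alpha-D-galactopyranoside in 50 mM citric acid, 0.005% Tween-20, pH 4.5, 20 min at room temperature; compounds 0.7 nM–77 uM. Stopped at pH 10, fluorescence 365/440 nm; AC50 from Hill fits.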

[12] = molecular target: Pyruvate kinase PKM (Homo sapiens) (UniProt P14618); assay: qHTS Assay for Inhibitors of Human Muscle Pyruvate Kinase (AID 958); conditions: purified human PKM enzyme activity
In short: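 Screening used highly purified human pyruvate kinase M2 under submaximal activity, with PEP at its Km and ADP below Km. After an hour at room temperature, ATP was read by luciferase luminescence.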

[13] = molecular target: Pyruvate kinase (Leishmania mexicana) (UniProt Q27686); assay: qHTS Validation Assay for Activators of Leishmania Mexicana Pyruvate Kinase (AID 959)
In short: as §1

[14] = molecular target: Alpha-galactosidase A (Homo sapiens) (UniProt P06280); assay: Counterscreen for Glucocerebrosidase Inhibitors: qHTS Assay for Human alpha-Galactosidase at pH 4.5 (AID 992); note: 0% is about no effect
In short: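 Read-out is 4-methylumbelliferone fluorescence (365 nm excitation, 440 nm emission) after a pH 10 NaOH/glycine stop. Reactions held 2 nM enzyme and 80 uM substrate at pH 4.5 for 20 min at room temperature.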

[15] = molecular target: alpha-glucosidase (Oryza sativa, rice) (UniProt Q653V4); assay: Counterscreen for Glucocerebrosidase Inhibitors: qHTS Assay for Rice alpha-Glucosidase at pH 5.0 (AID 997);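 note: 0% = full activity with enzyme and -100% = basal without enzyme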
In short: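 Rice alpha-glucosidase (4 nM final) with 400 uM 4-methylumbelliferyl-alpha-D-glucopyranoside in citrate buffer pH 5.0, 20 min at room temperature, stopped at pH 10; fluorescence 365/440 nm, compounds 0.7 nM–77 uM, AC50 from Hill fits.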

[16] = molecular target: Alpha-galactosidase (Coffea arabica) (UniProt Q42656); assay: Counterscreen for Glucocerebrosidase Inhibitors: qHTS Assay for Coffee Bean alpha-Galactosidase at pH 5.9 (AID 998);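 note: plate controls were uninhibited enzyme for no effect and no-enzyme basal signal for full effect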
In short: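 Green coffee bean enzyme (2 nM final) was incubated with compounds (0.7 nM–77 uM) and 4-methylumbelliferyl alpha-D-galactopyranoside (80 uM) in citrate buffer pH 5.9, 20 min at room temperature. High-pH stop; fluorescence 365/440 nm; AC50 from Hill fits.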

[17] = molecular target: DNA repair nuclease/redox regulator APEX1 (Homo sapiens) (UniProt P27695); assay: qHTS Validation Assay for Inhibitors of the Human Apurinic/apyrimidinic Endonuclease 1 (APE1) (AID 1705)
In short: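 qHTS, 1536-well. APE1 + cpd 15 min RT → 50 nM TAMRA/BHQ-2 THF-abasic dsDNA substrate → kinetic fluorescence, 3 reads/60 s; delta(read3−read1) = reaction progress. No-enzyme buffer = negative control.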

[18] = Counterscreen for APE1 Inhibitors: Fluorescent Dye Displacement Validation Assay (AID 1707);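 note: plate controls were ThO with dsDNA and no compound for no effect and ThO without dsDNA for full effect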
In short: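 ThO 250 nM + dsDNA 50 nM (THF abasic site, 5'-TAMRA), Tris-HCl pH7.5/50mM NaCl/2 mM MgCl2/0.01% Tween-20; compounds pin-transferred; ex 480/em 540 nm endpoint. Neutral = no compound; no-DNA ThO wells = negative control.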

[19] = molecular target: Endonuclease 4 (Escherichia coli (strain K12)) (UniProt P0A6C1); assay: Counterscreen for APE1 Inhibitors: qHTS Validation Assay for Inhibitors of Endonuclease IV (AID 1708); note: % is set by controls: 0 for no effect and ±100 for the full control effect
In short: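 Concentration-response counterscreen run identically to the APE1 assay: 15 min room-temperature preincubation of 2 nM enzyme with compound, reaction started with 50 nM quenched abasic DNA, progress taken from kinetic fluorescence.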

[20] = qHTS for differential inhibitors of proliferation of Plasmodium falciparum line 7G8 (AID 1815);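 note: potency is the fitted concentration of half-maximal effect; parasite growth measured after three days of incubation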
[21] = qHTS for differential inhibitors of proliferation of Plasmodium falciparum line 3D7 (AID 1876); note: potency is the fitted concentration of half-maximal effect
[22] = qHTS for differential inhibitors of proliferation of Plasmodium falciparum line D10 (AID 1877);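 note: potency is the fitted concentration of half-maximal effect; parasites grown with compound for 72 h before DNA staining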
[23] = qHTS for differential inhibitors of proliferation of Plasmodium falciparum line W2 (AID 1883); conditions: Potency: Plasmodium falciparum W2 proliferation inhibition;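 note: potency is the fitted concentration of half-maximal effect; parasites grown with compound for 72 h before lysis and staining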
[24] = qHTS for differential inhibitors of proliferation of Plasmodium falciparum line HB3 (AID 1886); conditions: Potency: Plasmodium falciparum HB3 proliferation inhibition;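 note: potency is the fitted concentration of half-maximal effect; parasites grown with compound for 72 h before SYBR Green readout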
[25] = molecular target: ATP-dependent DNA helicase Q1 (Homo sapiens) (UniProt P46063); assay: qHTS Validation Assay for Inhibitors of RecQ-Like Dna Helicase 1 (RECQ1) (AID 2353);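 note: plate controls were DMSO vehicle for no effect and enzyme-free control for full effect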
In short: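 50 nM RECQ1T1 preincubated 15 min with compound in Tris pH 8.0 buffer with MgCl2, DTT, Tween-20 and 2.5 ug/ml poly(dI-dC); started with 200 nM TAMRA/BHQ-2 forked duplex and 2 mM ATP. Unwinding read as fluorescence (525/598 nm), two reads 2 h apart.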

[26] = Validation screen for inhibitors of Lassa infection (AID 463096; calls by dose curve; note: % is set by controls: 0 for no effect and ±100 for the full control effect)
[27] = Validation screen for small molecules that induce DNA re-replication in MCF 10A normal breast cells (AID 463097); note: 0% is about no effect; nearly all actives have a fitted effect of over 60% in size
In short: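 Image-based qHTS: normal breast cells are incubated with compound for 48 hr, stained with Hoechst, and scanned for total nuclear fluorescence. Compounds raising the fraction of nuclei with elevated DNA content count as re-replication inducers.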

[28] = molecular target: M-phase phosphoprotein 8 (Homo sapiens) (UniProt Q99549); assay: qHTS Validation Assay for Inhibitors for MPP8 Chromodomain Interactions with Methylated Histone Tails (AID 488949);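 note: 50 nM MPP8 with 50 nM peptide preformed then compounds added for 30 min; AlphaScreen signal from MPP8 chromodomain bound to biotinylated H3K9me3 peptide; top concentration of the series differs between compounds; % is set by controls: 0 for no effect and ±100 for the full control effect; nearly all actives have a fitted effect of over 55% in size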
In short: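 50 nM MPP8 + 50 nM b-H3K9me3 peptide, PBS pH 7.4/0.01% Tween-20, 30 min RT; + cpd 30 min RT; + AlphaScreen donor/Ni-chelate acceptor beads 10 ug/mL final, 30 min dark; luminescence read.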

[29] = molecular target: Thyrotropin receptor (Homo sapiens) (UniProt P16473); assay: qHTS Assay for Antagonists of the Thyroid Stimulating Hormone Receptor (AID 488980); note: 0% is about no effect
In short: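 Readout is cAMP by HTRF competition between cellular cAMP and cAMP-d2 for a cryptate-labelled antibody. Antagonism was assessed in TSHR-transfected HEK293 cells stimulated with 4 nM TSH (EC80, final) in the presence of RO 20-1724.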

[30] = molecular target: Thyrotropin-releasing hormone receptor (Homo sapiens) (UniProt P34981); assay: qHTS for Small Molecule Agonists and Allosteric Enhancers of Human TRH Receptor: Validation Screen for Agonists (AID 493127;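 active = calcium activation more than 3 SD above the typical response in the agonist read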; note: 0% is about no effect); conditions: TRH receptor agonist cell assay; at 2 µM; hits give high values
In short: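 TRHR cells loaded with fluo-8 calcium dye; FDSS kinetic fluorescence (Ex 480/Em 530) read at 1 s/cycle after 23 nL compound addition. Agonist-mode calcium response recorded before the 10 nM TRH (EC20) addition.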

[31] = molecular target: Galactokinase (Homo sapiens) (UniProt P51570); assay: qHTS Validation Assay for Inhibitors of Human Galactokinase (GALK) (AID 493189); note: 0% is about no effect
In short: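 5 nM GALK / 100 uM galactose / 35 uM ATP, 20 mM HEPES pH8.0, 5 mM MgCl2, 60 mM NaCl, 1 mM DTT, 0.01% BSA (final). RT 1 h; Kinase-Glo Plus luminescence.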

[32] = Validation screen for small molecules that induce DNA re-replication in SW480 colon adenocarcinoma cells (AID 504364); note: 0% is about no effect
In short: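 SW480 cells (250/well) exposed 48 h at 37 C, 5% CO2, then Hoechst-stained 40 min. Nuclear DNA content imaged by fluorescence scanning (405 nm excitation, 500-530 nm emission); re-replication scored as increased nuclei with elevated intensity.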

[33] = molecular target: Voltage-gated inwardly rectifying potassium channel KCNH2 (Homo sapiens) (UniProt Q12809); assay: qHTS Assay for Small Molecule Inhibitors of the Human hERG Channel Activity (AID 588834);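 note: top concentration of the series differs between compounds; % is set by controls: 0 for no effect and ±100 for the full control effect; lower thallium flux fluorescence means stronger hERG block; nearly all actives have a fitted effect of over 50% in size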
In short: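 hERG-BacMam U2OS, 2000 cells/well; 0.7X FluxOR loading 1 hr RT dark; cpd ~10 min 37 °C; stim buffer; FDSS fluorescence 2 min @ 1 s; AC50 Hill fit.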

[34] = molecular target: Rap guanine nucleotide exchange factor 3 (Homo sapiens) (UniProt O95398); assay: Confirmatory qHTS for agonist of cAMP-regulated guanine nucleotide exchange factor 3 (EPAC1) (AID 1645881);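 note: EPAC1 catalysed release of BODIPY-GDP from Rap1B seen as fluorescence loss; 100% = effect of cAMP agonist control; nearly all actives have a fitted effect of over 75% in size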
[35] = molecular target: Rap guanine nucleotide exchange factor 3 (Homo sapiens) (UniProt O95398); assay: Counterscreen qHTS for antagonist of cAMP-regulated guanine nucleotide exchange factor 3 (EPAC1) (AID 1645888);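 note: fluorescence loss as bound BODIPY-GDP is released from Rap1B; % of control where 0% means no effect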
In short: (§2)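 Measured: fluorescence of BODIPY-GDP bound to Rap1B, which falls as exchange proceeds. Conditions include 50 uM competing GDP, 5 and 30 min reads, and a later cAMP challenge for antagonist detection.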

[36] = molecular target: Rap guanine nucleotide exchange factor 3 (Homo sapiens) (UniProt O95398); assay: Counterscreen qHTS for agonist of cAMP-regulated guanine nucleotide exchange factor 3 (EPAC1) (AID 1645889); note: % of control where 0% means no effect; nearly all actives have a fitted effect of over 40% in size
In short: as §2

[37] = molecular target: Rap guanine nucleotide exchange factor 4 (Homo sapiens) (UniProt Q8WZA2); assay: Confirmatory qHTS for agonist of cAMP-regulated guanine nucleotide exchange factor 4 (EPAC2) (AID 1645884);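 note: nucleotide exchange releases bodipy-GDP from Rap1 and this lowers its fluorescence; % is set by controls: 0 for no effect and ±100 for the full control effect; nearly all actives have a fitted effect of over 65% in size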
[38] = molecular target: Rap guanine nucleotide exchange factor 4 (Homo sapiens) (UniProt Q8WZA2); assay: Confirmatory qHTS for antagonist of cAMP-regulated guanine nucleotide exchange factor 4 (EPAC2) (AID 1645885); note: % is set by controls: 0 for no effect and ±100 for the full control effect; nearly all actives have a fitted effect of over 25% in size

Sequence of Rap guanine nucleotide exchange factor 3 (Homo sapiens) (O95398 whole entry, looked up): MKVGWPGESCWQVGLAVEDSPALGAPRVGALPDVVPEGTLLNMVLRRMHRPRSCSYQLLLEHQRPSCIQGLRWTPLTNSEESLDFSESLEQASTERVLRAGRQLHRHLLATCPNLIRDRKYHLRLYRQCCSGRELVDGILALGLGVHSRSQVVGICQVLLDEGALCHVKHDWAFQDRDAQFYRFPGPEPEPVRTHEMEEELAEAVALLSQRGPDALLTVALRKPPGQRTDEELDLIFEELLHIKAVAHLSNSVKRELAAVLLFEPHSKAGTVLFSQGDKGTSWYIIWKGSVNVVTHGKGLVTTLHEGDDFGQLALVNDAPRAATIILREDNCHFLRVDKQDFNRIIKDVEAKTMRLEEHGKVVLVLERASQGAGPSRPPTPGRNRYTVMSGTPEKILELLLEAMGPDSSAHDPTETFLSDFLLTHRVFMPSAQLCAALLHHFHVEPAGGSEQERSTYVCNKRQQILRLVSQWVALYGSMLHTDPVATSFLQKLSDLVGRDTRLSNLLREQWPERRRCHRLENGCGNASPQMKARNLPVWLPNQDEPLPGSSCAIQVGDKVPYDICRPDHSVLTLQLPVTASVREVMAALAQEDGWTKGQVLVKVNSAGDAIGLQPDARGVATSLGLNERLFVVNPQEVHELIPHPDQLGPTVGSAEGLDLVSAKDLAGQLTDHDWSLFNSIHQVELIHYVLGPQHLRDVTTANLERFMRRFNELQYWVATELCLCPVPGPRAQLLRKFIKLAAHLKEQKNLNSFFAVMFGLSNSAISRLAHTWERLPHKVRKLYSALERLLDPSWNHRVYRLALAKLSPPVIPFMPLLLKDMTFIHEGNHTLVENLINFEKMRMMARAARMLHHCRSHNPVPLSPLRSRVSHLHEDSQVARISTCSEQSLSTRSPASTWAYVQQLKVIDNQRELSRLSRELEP
Sequence of Rap guanine nucleotide exchange factor 4 (Homo sapiens) (Q8WZA2 whole entry, looked up): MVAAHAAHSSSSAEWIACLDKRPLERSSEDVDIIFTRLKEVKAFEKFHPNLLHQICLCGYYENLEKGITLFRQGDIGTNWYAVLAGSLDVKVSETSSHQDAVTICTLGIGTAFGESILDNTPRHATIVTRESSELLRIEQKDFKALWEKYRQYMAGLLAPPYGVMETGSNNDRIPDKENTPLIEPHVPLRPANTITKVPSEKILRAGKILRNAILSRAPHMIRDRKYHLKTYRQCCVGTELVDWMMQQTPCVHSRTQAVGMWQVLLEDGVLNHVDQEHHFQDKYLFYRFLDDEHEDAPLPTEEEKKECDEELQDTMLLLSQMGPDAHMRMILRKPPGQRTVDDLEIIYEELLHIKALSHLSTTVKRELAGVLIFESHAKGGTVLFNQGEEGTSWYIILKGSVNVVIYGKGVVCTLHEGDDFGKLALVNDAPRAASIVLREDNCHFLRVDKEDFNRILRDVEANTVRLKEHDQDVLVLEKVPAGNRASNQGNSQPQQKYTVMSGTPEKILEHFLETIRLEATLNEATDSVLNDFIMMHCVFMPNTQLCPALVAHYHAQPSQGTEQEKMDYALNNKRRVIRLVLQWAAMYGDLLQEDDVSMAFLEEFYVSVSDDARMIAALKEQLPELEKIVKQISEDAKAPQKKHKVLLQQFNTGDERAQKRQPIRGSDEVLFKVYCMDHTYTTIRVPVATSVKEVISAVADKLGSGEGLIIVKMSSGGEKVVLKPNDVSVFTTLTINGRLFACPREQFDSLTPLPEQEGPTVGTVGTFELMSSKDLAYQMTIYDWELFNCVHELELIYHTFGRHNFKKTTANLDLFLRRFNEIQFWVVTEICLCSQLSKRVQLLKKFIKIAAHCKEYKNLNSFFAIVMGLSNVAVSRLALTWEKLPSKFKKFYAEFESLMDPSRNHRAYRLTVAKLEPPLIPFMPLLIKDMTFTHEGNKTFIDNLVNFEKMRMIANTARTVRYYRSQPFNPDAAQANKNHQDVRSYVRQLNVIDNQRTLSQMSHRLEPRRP
Sequence of Pyruvate kinase (Leishmania mexicana) (Q27686 2-499 E452W): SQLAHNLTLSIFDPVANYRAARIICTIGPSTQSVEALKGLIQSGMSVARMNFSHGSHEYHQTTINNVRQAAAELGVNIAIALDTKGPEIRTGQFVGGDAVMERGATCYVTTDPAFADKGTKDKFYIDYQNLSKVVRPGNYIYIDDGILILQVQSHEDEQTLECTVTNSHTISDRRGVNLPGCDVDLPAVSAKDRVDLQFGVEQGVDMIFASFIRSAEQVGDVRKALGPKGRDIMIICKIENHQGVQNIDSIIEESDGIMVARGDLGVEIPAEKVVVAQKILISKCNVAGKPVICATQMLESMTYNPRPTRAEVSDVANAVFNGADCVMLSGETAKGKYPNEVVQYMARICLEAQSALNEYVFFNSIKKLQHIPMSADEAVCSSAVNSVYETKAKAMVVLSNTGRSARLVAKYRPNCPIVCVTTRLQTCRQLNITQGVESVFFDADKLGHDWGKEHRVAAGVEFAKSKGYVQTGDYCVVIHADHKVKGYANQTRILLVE
Sequence of Alpha-galactosidase (Coffea arabica) (Q42656 whole entry, looked up): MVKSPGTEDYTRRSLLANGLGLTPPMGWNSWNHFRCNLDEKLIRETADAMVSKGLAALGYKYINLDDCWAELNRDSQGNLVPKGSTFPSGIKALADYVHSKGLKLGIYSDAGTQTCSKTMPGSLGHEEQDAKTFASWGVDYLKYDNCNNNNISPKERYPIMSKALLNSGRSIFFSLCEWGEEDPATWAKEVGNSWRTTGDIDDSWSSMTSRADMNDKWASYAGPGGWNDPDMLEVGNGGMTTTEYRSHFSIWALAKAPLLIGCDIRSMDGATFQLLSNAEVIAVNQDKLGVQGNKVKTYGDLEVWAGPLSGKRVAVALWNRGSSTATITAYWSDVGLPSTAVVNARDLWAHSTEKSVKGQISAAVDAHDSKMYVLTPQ
Sequence of Pyruvate kinase PKM (Homo sapiens) (P14618 whole entry, looked up): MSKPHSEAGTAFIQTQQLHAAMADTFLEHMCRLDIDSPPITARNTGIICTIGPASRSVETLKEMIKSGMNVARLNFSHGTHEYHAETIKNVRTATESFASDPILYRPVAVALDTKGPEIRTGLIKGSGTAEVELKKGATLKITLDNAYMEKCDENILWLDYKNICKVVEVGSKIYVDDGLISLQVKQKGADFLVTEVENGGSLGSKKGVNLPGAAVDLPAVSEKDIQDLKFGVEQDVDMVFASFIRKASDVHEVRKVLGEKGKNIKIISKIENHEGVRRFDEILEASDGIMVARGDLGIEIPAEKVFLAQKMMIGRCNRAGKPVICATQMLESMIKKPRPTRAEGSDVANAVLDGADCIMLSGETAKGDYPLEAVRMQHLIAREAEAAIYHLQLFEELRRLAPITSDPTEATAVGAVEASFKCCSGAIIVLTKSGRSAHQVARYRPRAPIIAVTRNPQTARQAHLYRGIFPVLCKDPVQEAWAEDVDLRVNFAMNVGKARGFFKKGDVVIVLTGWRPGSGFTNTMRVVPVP
Sequence of Thyrotropin receptor (Homo sapiens) (P16473 whole entry, looked up): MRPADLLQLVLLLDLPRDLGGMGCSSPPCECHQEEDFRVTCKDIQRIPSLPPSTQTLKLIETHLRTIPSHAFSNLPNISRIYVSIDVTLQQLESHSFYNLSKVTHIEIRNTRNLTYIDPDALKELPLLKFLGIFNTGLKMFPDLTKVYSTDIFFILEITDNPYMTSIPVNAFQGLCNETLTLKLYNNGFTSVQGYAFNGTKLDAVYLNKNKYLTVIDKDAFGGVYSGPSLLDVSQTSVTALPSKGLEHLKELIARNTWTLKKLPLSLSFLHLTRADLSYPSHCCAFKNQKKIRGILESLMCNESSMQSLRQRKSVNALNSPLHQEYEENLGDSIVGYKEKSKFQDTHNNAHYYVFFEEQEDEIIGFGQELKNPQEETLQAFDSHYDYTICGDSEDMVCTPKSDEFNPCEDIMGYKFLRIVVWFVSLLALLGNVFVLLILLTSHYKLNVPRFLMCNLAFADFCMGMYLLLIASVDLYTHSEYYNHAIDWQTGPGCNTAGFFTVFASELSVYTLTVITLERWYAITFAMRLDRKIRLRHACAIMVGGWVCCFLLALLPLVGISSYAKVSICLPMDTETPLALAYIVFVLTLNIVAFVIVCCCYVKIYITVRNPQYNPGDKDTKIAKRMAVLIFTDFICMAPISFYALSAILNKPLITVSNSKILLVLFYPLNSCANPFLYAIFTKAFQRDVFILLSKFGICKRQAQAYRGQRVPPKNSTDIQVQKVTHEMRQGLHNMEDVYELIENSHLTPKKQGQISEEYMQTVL
Sequence of Guanine nucleotide-binding protein G(i) subunit alpha-1 (Homo sapiens) (P63096 whole entry, looked up): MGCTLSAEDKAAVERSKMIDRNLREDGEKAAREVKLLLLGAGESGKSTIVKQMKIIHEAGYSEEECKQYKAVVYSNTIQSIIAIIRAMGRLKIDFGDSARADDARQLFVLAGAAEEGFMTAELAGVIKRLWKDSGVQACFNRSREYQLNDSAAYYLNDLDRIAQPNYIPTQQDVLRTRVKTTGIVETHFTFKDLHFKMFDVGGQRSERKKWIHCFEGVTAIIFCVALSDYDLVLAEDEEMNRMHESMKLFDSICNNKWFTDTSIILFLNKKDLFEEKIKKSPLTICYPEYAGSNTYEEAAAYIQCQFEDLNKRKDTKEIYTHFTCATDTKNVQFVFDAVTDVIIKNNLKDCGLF
Sequence of Thyrotropin-releasing hormone receptor (Homo sapiens) (P34981 whole entry, looked up): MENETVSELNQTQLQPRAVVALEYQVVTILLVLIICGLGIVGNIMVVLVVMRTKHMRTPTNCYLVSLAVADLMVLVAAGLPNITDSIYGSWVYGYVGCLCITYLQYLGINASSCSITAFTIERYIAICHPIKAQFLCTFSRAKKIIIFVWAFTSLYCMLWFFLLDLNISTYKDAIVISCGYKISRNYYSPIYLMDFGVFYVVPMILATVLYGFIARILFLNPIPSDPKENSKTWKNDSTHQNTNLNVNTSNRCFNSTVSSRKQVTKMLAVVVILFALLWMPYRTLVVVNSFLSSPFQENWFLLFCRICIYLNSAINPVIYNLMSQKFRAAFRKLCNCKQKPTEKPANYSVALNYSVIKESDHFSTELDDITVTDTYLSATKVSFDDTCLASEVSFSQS

NNCc1cccc(O)c1
inactive: outcome [1] | activity change, negative = inhibition [2] -15.7% | outcome [3] | Potency [4] > 46 µM | Potency [5] | outcome [6] | activation [7] 15.1% | outcome [8] | outcome [10] | outcome [11] | outcome [13] | outcome [14] | outcome [15] | outcome [16] | Potency [17] | outcome [18] | Potency [19] | outcome [25] | Potency [26] | Potency [27] | Potency [28] | outcome [29] | activation [30] 0.875% | outcome [31] | outcome [32] | Potency [33]
active: Potency [9] 10 µM | Potency [12] 15.8 µM | Potency [20] 12.6 µM | Potency [21] 12.6 µM | Potency [22] 14.1 µM | Potency [23] 12.6 µM | Potency [24] 14.1 µM

c1ccc(C(c2ccccc2)c2cccnc2)cc1
inactive: Potency [34] | outcome [35] | Potency [36]

CCCCN1C(=O)/C(=C\c2ccco2)C(=O)N(CCc2ccccc2)C1=O
inactive: Potency [34] | Potency [37] | Potency [38] | outcome [35] | Potency [36]

Cc1ccccc1-c1nc(CN2C(=O)CN=C(c3ccccc3)c3ccccc32)c(C)o1
inactive: Potency [34] | Potency [37] | outcome [35]
